Sm TGR inh: qHTS Assay for the Inhibitors of Schistosoma Mansoni Peroxiredoxins. purified TGR, DTNB reduction, TNB absorbance 405 nm. Potency, µM (top dose mostly 114 µM), for the others: top-dose activity change, negative = inhibition, usual class: inhibitors. Schistosoma mansoni thioredoxin glutathione reductase (TGR), Q962Y6. AID 485364, 2010. actives 3% (n = 360,000); also: potency is read from the fitted curve at half-maximal effect; % is scaled to controls: 0 for no effect and ±100 for the full control effect; nearly all actives have a fitted effect of over 60% in size
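Kinetic colorimetric format: TGR-catalysed, NADPH-driven DTNB reduction monitored via TNB absorbance. Enzyme dispensed at 20 nM; compound exposure 15 min at room temperature before reaction start.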
Tb PYK inh: qHTS of Trypanosoma Brucei Inhibitors. pyruvate kinase (Trypanosoma brucei), Q57TT1. actives 0.12% (n = 410,000). TbPYK enzyme, Kinase-Glo Plus ATP luminescence, 45 min. Potency, µM (doses to about 76.8 µM), for inactives: at the top dose activity, negative = inhibition, hits mostly inhibitors. AID 624173, 2012; also: potency is read from the fitted curve at half-maximal effect; % is scaled to controls: 0 for no effect and ±100 for the full control effect; nearly all actives have a fitted effect of over 50% in size
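Screened from lowest to highest concentration, compounds were pinned into TbPYK/substrate mixtures, and ADP (130 uM final) was added. Plates sat at room temperature for 45 min prior to Kinase-Glo Plus detection by luminescence.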
Giardia FBPA inh-1: qHTS Assay for Inhibitors of Fructose-1,6-bisphosphate Aldolase from Giardia Lamblia; A8B2U2; purified Giardia FBPA; Potency, µM (top dose mostly 59.6 µM), for inactives: at the top dose activity, negative = inhibition, most hits filed as inhibitors; actives 0.71% (n = 290,000); AID 2451, 2010; also: potency is read from the fitted curve at half-maximal effect; % is scaled to controls: 0 for no effect and ±100 for the full control effect; nearly all actives have a fitted effect of over 55% in size
Target sequence (A8B2U2 whole entry, looked up): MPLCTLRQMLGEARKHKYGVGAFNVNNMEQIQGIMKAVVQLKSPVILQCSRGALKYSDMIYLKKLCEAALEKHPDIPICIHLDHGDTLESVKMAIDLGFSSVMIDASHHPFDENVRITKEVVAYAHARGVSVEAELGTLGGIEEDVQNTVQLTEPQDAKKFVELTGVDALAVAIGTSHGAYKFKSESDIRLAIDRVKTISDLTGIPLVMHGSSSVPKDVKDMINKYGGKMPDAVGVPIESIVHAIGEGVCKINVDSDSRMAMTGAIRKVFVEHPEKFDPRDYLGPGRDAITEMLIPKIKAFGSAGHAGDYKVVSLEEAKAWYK
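40 nM FBPA preincubated 10 min at RT with compound (up to 57.5 uM final), then substrate plus GAPDH/TPI/NAD/arsenate coupling and diaphorase/resazurin added. Fluorescence read after 20 min at RT, 525/598 nm.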
CHX counter-1: Cycloheximide Counterscreen for Small Molecule Inhibitors of Shiga Toxin; cell reporter, cycloheximide protein synthesis inhibition counterscreen; max response, %; actives 12% (n = 300,000); AID 2314, 2010; in the data active = max response mostly above about 13%, no sharp cut-off; inactive = mostly below about 14%; also: read at 38.3 µM for the half of the compounds with a filed dose; 0% is about no effect
LmPK inhibitor: qHTS Assay for Inhibitors of Leishmania Mexicana Pyruvate Kinase (LmPK) | Potency, µM (titrated, usually from 57.5 µM), inactives show top-dose activity change, negative = inhibition, most hits filed as inhibitors | AID 1721, 2009 | Q27686 | actives 0.37% (n = 290,000) | purified LmPK, Kinase-Glo ATP luminescence, 1 h; also: potency is read from the fitted curve at half-maximal effect; % is scaled to controls: 0 for no effect and ±100 for the full control effect
Target sequence (Q27686 whole entry, looked up): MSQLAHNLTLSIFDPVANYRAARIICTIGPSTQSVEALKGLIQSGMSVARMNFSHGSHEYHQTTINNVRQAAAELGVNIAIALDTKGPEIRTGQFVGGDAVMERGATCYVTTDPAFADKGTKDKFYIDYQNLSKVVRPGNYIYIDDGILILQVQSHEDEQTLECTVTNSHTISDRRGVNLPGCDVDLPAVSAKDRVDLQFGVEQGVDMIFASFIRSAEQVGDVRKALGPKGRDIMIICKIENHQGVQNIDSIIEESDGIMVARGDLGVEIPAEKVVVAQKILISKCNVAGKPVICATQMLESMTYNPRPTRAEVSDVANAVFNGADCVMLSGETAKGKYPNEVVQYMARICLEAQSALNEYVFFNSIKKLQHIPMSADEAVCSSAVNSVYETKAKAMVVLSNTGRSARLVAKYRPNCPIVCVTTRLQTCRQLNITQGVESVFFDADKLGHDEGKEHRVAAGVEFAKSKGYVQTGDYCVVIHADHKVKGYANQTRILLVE
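Kinase-Glo luminescence read after 1 h RT reaction of 0.1 nM LmPK with 0.5 mM PEP and 0.1 mM ADP. Activity scaled between uninhibited and enzyme-free controls.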
Shiga toxin inh: A qHTS for Small Molecule Inhibitors of Shiga Toxin | Vero cells, Shiga toxin protein synthesis inhibition reporter | AID 2315, 2010 | actives 9.2% (n = 290,000) | inhibition, % at 38.7 µM; in the data active = inhibition mostly above about 28%, no sharp cut-off; inactive = mostly below about 43%; also: 0% is about no effect
CHX counter-2: Cycloheximide Counterscreen for Small Molecule Inhibitors of Shiga Toxin (Confirmatory). shares compounds with Shiga toxin inh. actives 3% (n = 510). Cycloheximide counterscreen, protein synthesis reporter, Shiga toxin assay. Potency, µM (highest dose often 38.3 µM), without a hit: top-dose activity (activation), most hits filed as activators; calls by dose curve; also: potency is read from the fitted curve at half-maximal effect; 0% is about no effect
Giardia growth: qHTS Assay for Inhibitors of Fructose-1,6-bisphosphate Aldolase from Giardia Lamblia: Giardia lamblia growth inhibition; Potency, µM (doses to about 57.5 µM), for the others: at the top dose activity change, negative = inhibition, actives largely listed as inhibitors; actives 5% (n = 1,500); shares compounds with Giardia FBPA inh-1; Giardia lamblia trophozoite growth inhibition;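 also: potency is read from the fitted curve at half-maximal effect; trophozoites exposed to compound for 48 h at 37 °C; % is scaled to controls: 0 for no effect and ±100 for the full control effect; nearly all actives have a fitted effect of over 70% in size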
Mammal cell tox: qHTS Assay for Inhibitors of Fructose-1,6-bisphosphate Aldolase from Giardia Lamblia: Mammalian cellular toxicity; shares compounds with Giardia FBPA inh-1; mammalian cell viability counter-screen, qHTS; Potency, µM (top dose mostly 57.5 µM), for the others: at the top dose viability change, negative = toxicity, usual class: inhibitors; actives 4% (n = 1,500);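 also: Chinese hamster ovary cells used as mammalian cytotoxicity surrogate; viability measured as cellular ATP by luminescence; potency is read from the fitted curve at half-maximal effect; compound exposure lasted 48 h before reading; % is scaled to controls: 0 for no effect and ±100 for the full control effect; nearly all actives have a fitted effect of over 60% in size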
Giardia FBPA inh-2: qHTS Assay for Inhibitors of Fructose-1,6-bisphosphate Aldolase from Giardia Lamblia: Primary screen confirmation. AID 2787, 2010. actives 5% (n = 1,500). Potency, µM (series often up to 57.5 µM), inactives show at the top dose activity change, negative = inhibition, actives largely listed as inhibitors. shares compounds with Giardia FBPA inh-1. purified Giardia aldolase enzyme activity, qHTS; also: potency is read from the fitted curve at half-maximal effect; % is scaled to controls: 0 for no effect and ±100 for the full control effect; nearly all actives have a fitted effect of over 45% in size
Rabbit aldolase: qHTS Assay for Inhibitors of Fructose-1,6-bisphosphate Aldolase from Giardia Lamblia: Rabbit FBPA Selectivity | Potency, µM (doses to about 57.5 µM), for the others: top-dose activity, negative = inhibition, actives largely listed as inhibitors | actives 4% (n = 1,500) | shares compounds with Giardia FBPA inh-1 | Rabbit muscle FBPA enzyme inhibition, selectivity counter-screen; also: potency is read from the fitted curve at half-maximal effect; % is scaled to controls: 0 for no effect and ±100 for the full control effect; nearly all actives have a fitted effect of over 60% in size
GAPDH coupling: qHTS Assay for Inhibitors of Fructose-1,6-bisphosphate Aldolase from Giardia Lamblia: Coupling assay counterscreen confirmation. Potency, µM (top dose mostly 57.5 µM), without a hit: at the top dose activity change, negative = inhibition, hits mostly inhibitors. shares compounds with Giardia FBPA inh-1. actives 6% (n = 1,500). GAPDH coupling enzyme counterscreen, biochemical, qHTS. AID 2795, 2010; also: potency is read from the fitted curve at half-maximal effect; % is scaled to controls: 0 for no effect and ±100 for the full control effect; nearly all actives have a fitted effect of over 55% in size
* hit, by the source's call; ? = inconclusive; · = no result given; [ ] = dose if it differs, or a comment. The full list was thinned out, with hits kept by preference. Unless noted, calls follow the shape of the dose curve; as a rule, active = well fitted curve in the direction sought with a large enough effect; inconclusive = small, poorly fitted or top-dose-only effect, or another doubt; inactive = no such curve, though single readings can be large; an effect the other way counts as inactive or inconclusive.

SMILES	Sm TGR inh	Tb PYK inh	Giardia FBPA inh-1	CHX counter-1	LmPK inhibitor	Shiga toxin inh	Giardia growth	Mammal cell tox	Giardia FBPA inh-2	Rabbit aldolase	GAPDH coupling	others
CC(C)c1nnc(NC(=O)CSc2nc3ccccc3s2)s1	3%	-14%	6%	3	4%	50*	·	·	·	·	·	CHX counter-2=1%
COC(=O)c1sc(NC(=O)COc2cccc(C)c2)nc1C	-1%	-3%	-1%	-2	0%	28*	·	·	·	·	·	CHX counter-2=1%
COc1cccc(CS(=O)(=O)c2nnnn2-c2ccc(F)cc2Br)c1	·	·	0%	·	·	·	·	·	·	·	·
CCc1ccc(Cc2cnc(NC(=O)C3=NCCN3)s2)cc1	-2%	5%	14µM*	16	-1%	34	?	-3%	10%	13%	2%
CON/C=N/C(=S)Nc1ncc(C(F)(F)F)cc1Cl	3%	-24%	6.3µM*	2	2%	15	?	-2%	4%	14%	3%
N#Cc1ccc(N=c2ssnc2Cl)cc1	?	14µM*	16µM*	2	-2%	28*	-8%	-12%	-23%	40µM*	11%	CHX counter-2=0%
COc1cc(-c2nc(S(=O)(=O)c3ccc(C)cc3)c(N3CCOCC3)o2)cc(OC)c1OC	?	5%	35µM*	1	1%	-8	?	-22%	3%	10%	6%
COc1cc(Br)c(CNc2cc(C)ccc2C)cc1OC	10%	-6%	20µM*	-2	-7%	-4	-19%	-3%	-3%	7%	6%
Cc1nc2c(=O)n(C)c(=O)nc-2n(C)n1	?	4%	?	-11	0%	-3	5µM*	16µM*	4µM*	4µM*	2.2µM*
O=C(NCCc1ccccc1)c1cnc2sc(N3CCCCC3)nn2c1=O	-1%	0%	·	·	·	·	·	·	·	·	·
Nc1cc(N)nc(SCC(=O)Nc2ccc(Br)cc2Cl)n1	0%	-28%	0%	14	2%	48*	·	·	·	·	·	CHX counter-2=?
COc1ccc(-n2nnnc2SCC(=O)c2ccc(O)c(O)c2)cc1	-19%	-6%	?	1	5%	-2	-3%[38.3 µM]	?	-25%	-11%	-32%
O=C(Nc1ccc(N2CCCCC2)c(C(=O)O)c1)c1ccco1	-1%	5%	2%	7	2%	15	·	·	·	·	·
COc1ccccc1NC(=O)CSc1nnc(-c2ccco2)n1Cc1ccco1	?	2%	5%	-4	1%	63*	·	·	·	·	·	CHX counter-2=3%
Cc1nnc(N2C(=O)C(=O)/C(=C(/O)c3ccc4c(c3)OCCO4)C2c2ccc([N+](=O)[O-])cc2)s1 (stereo not drawn)	-25%	·	·	8	-12%	44*	·	·	·	·	·	CHX counter-2=-1%
COc1cc(-c2noc(-c3ccc(NCC4CCCO4)c([N+](=O)[O-])c3)n2)cc(OC)c1OC (stereo not drawn)	-24%	4%	·	·	·	·	·	·	·	·	·
CCOC(=O)C1CCCN(CCC(=O)Nc2ccc(Br)c(C)c2)C1 (stereo not drawn)	-9%	4%	14µM*	-1	-4%	-1	?	-8%	4%	8%	10%
Cc1ccc(Cn2c(CNS(=O)(=O)c3ccc(Cl)s3)nc3cccnc32)cc1	6%	-2%	·	·	·	·	·	·	·	·	·
c1ccc(-c2nc3ccccn3c2NCc2ccc3c(c2)OCO3)cc1	2%	-9%	0%	2	7%	-10	·	·	·	·	·
O=C(CCCSc1nnc(SCCCC(=O)c2ccc(F)cc2)s1)c1ccc(F)cc1	9%	-3%	2%	5	-3%	-19	·	·	·	·	·
O=C(NCCCN1CCN(c2ccccc2F)CC1)c1ccc2nc(Cc3ccccc3)oc2c1	0%	-3%	·	·	·	·	·	·	·	·	·
COc1ccccc1NC(=O)C1=C(C)Nc2nc(SCc3ccc(Cl)cc3)nn2C1c1ccccc1Cl (stereo not drawn)	3%	2%	·	·	·	·	·	·	·	·	·
COc1cccc2sc(N(Cc3cccnc3)C(=O)c3ccc4c(c3)OCCO4)nc12	1%	3%	·	·	·	·	·	·	·	·	·
CC(OC(=O)C1=Cc2ccccc2OC1)C(=O)NC(C)(C)C (stereo not drawn)	6%	1%	-1%	-1	4%	-10	·	·	·	·	·
CCOC(=O)[C@H](CCc1ccccc1)N[C@@H](C)C(=O)N(CC(=O)O)C1Cc2ccccc2C1	·	3%	·	·	·	·	·	·	·	·	·
CN1CCN(C(=O)c2cc3nc(-c4ccco4)cc(C(F)(F)F)n3n2)CC1	-2%	-7%	2%	1	5%	-7	·	·	·	·	·
C/C(=N\NC(=O)c1ccc(Cl)c(Cl)c1)c1ccccn1	0%	0%	?	8	-4%	5	-3%[38.3 µM]	2.9µM*	1%	-4%	1%
O=C1NC(=O)/C(=C/c2cc3c(cc2Br)OCO3)S1	4%	-3%	-9%	8	-15%	-3	·	·	·	·	·
Cn1c(SCC(=O)c2ccc(O)c(O)c2)nnc1-c1ccccc1	?	-8%	?	11	2%	29	·	·	·	·	·
